Records with an inconclusive call do not appear. The source made the active and inactive calls. Calls follow the shape of the dose curve; as a rule, active = well fitted inhibition curve with a large enough effect; inconclusive = small, poorly fitted or top-dose-only effect; inactive = flat fitted curve, though single readings scatter.
% is scaled to controls: 0 for no effect and ±100 for the full control effect; potency is read from the fitted curve at half-maximal effect.

This assay is described as follows: qHTS to identify inhibitors of the type 1 interferon - major histocompatibility complex class I in skeletal muscle: primary screen against the NCATS LOPAC collection (AID 1347405).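 Also: human myoblasts with HiBiT tag on endogenous HLA-B stimulated by IFN-beta; lytic HiBiT luminescence reporting HLA-B protein level.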 The following applies: iHSKM muscle cells, IFN-b-induced MHC-I HiBiT luminescence, 24 h; series mostly up to 45.9 µM; activity change, negative = inhibition: at the top concentration. In outline:
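First, engineered myoblasts carrying HLA-B-HiBiT were seeded in medium lacking dexamethasone with 4 ng/ml IFN-beta. After 1 hr, compounds were pinned in (top 46 uM final, 7 points). After 24 hrs at 37 C, luminescence was measured following 10 min lysis.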
A general note: Quantitative high-throughput screening tests each substance at several concentrations.
Consider `CN1C2CCC1CC(OC(=O)c1cc(Cl)cc(Cl)c1)C2` (centres undefined), for which the “activity change, negative = inhibition” value is -18.9% (inactive).

`CCCCc1ccc(C(=O)O)nc1`: the “activity change, negative = inhibition” value was 11.9% (inactive).

As for `NC1CC1c1ccccc1` (centres undefined), the “activity change, negative = inhibition” value is -6.74% (inactive).

`O=C(O)CC[N+](=O)[O-]`: the “activity change, negative = inhibition” value was -3.1% (inactive).

Regarding `CCCN1CCC[C@H](c2cccc(O)c2)C1`, the “activity change, negative = inhibition” value was 4.21% (inactive).

On to `O=C(N[C@H]1CN2CCC1CC2)c1ccc(Cl)cc1`, for which the “activity change, negative = inhibition” value was -2.86% (inactive).

For `CNCCc1c[nH]c2ccc(O)cc12`, the “activity change, negative = inhibition” value was -2.87% (inactive).

With `CC(C)Oc1cccnc1N(C)C1CCN(Cc2ccccc2)CC1`, the “activity change, negative = inhibition” value was 9.57% (inactive).

As to `CC(=O)NCCc1c[nH]c2ccccc12`, the “activity change, negative = inhibition” value is 1.87% (inactive).

On to `COc1cc(C(O)CN)ccc1O` (centres undefined), for which the “activity change, negative = inhibition” value is 8.6% (inactive).

Consider `O=C(O)[C@@H]1CCN1`, for which the “activity change, negative = inhibition” value is 11.8% (inactive).

For the molecule `CCCN1CCO[C@@H]2c3cc(O)ccc3OC[C@H]21`, the “activity change, negative = inhibition” value is -8.59% (inactive).

Regarding `NCCc1c[nH]c2ccc(O)cc12`, the “activity change, negative = inhibition” value is 4.87% (inactive).

For `O=C1CCCN1CC#CCN1CCCC1`, the “activity change, negative = inhibition” value was -0.928% (inactive).

In the case of `NC1CCc2cc(O)c(O)cc2C1` (centres undefined), the “activity change, negative = inhibition” value was 7.39% (inactive).

In the case of `O=C(O)Cc1cnc[nH]1`, the “activity change, negative = inhibition” value was -2.16% (inactive).

On to `S=C(NC1CCCCC1)N1CCC(c2cnc[nH]2)CC1`, for which the “activity change, negative = inhibition” value was -1.41% (inactive).

For the molecule `NCCc1c[nH]c2ccccc12`, the “activity change, negative = inhibition” value is 6.16% (inactive).

In the case of `NC(CCP(=O)(O)O)C(=O)O` (centres undefined), the “activity change, negative = inhibition” value was -0.743% (inactive).

As for `C[C@]12CCC3C(CC[C@H]4C[C@H](O)CC[C@]34C)C1CC[C@@H]2C(=O)CO` (some centres undefined), the “activity change, negative = inhibition” value is -11.2% (inactive).

On to `CC(Cc1ccc(O)cc1)NCC(O)c1cc(O)cc(O)c1` (centres undefined), for which the “activity change, negative = inhibition” value is -5.46% (inactive).

As for `CC[C@@H](C(N)=O)N1CCCC1=O`, the “activity change, negative = inhibition” value is 5.84% (inactive).

In the case of `C=CCN1CC[C@]23CCCCC2[C@H]1Cc1ccc(O)cc13` (some centres undefined), the “activity change, negative = inhibition” value was -3.37% (inactive).

Regarding `c1ccc2sc(C3(N4CCCCC4)CCCCC3)cc2c1`, the “activity change, negative = inhibition” value was -15% (inactive).

On to `C[C@@H](N)Cc1cnc[nH]1`, for which the “activity change, negative = inhibition” value was 5.1% (inactive).

Turning to `NC(=O)CN1CC(O)CC1=O` (centres undefined), the “activity change, negative = inhibition” value is 2.45% (inactive).

Take `Oc1ccc2c3c1O[C@H]1c4[nH]c5c(c4C[C@@]4(O)[C@@H](C2)N(CC2CC2)CC[C@]314)C[C@@]1(O)[C@H]2Cc3ccc(O)c4c3[C@@]1(CCN2CC1CC1)[C@H]5O4`: the “activity change, negative = inhibition” value was 2.35% (inactive).

For the molecule `CCCN(CCC)C1CCc2ccc(O)cc2C1` (centres undefined), the “activity change, negative = inhibition” value was -7.2% (inactive).

As for `NC(CP(=O)(O)O)C(=O)O` (centres undefined), the “activity change, negative = inhibition” value is -5.3% (inactive).

Turning to `COC(=O)[C@@H](N)CCCN=C(N)N[N+](=O)[O-]`, the “activity change, negative = inhibition” value was 6.86% (inactive).

Consider `C#CCOC(=O)C1=CCCN(C)C1`, for which the “activity change, negative = inhibition” value is -29.7% (inactive).

Regarding `CNCCc1ccc(O)c(O)c1`, the “activity change, negative = inhibition” value is -17.2% (inactive).

For the molecule `NC(N)=NOCCC(N)C(=O)O` (centres undefined), the “activity change, negative = inhibition” value was -21% (inactive).

`CC[C@@]1(O)C(=O)OCc2c1cc1n(c2=O)Cc2cc3ccccc3nc2-1`: the Potency is 0.708 µM (active).
